According to PubChem BioAssay (NCI):
Compounds without any hit were thinned out: in the full panel of roughly 83,000, 20% have a hit.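 Negative percent growth values reflect cell death: -40 means 40% of the cells present at the start died, and -100 means all died.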 Activity calls are given as the source filed them. Rule for the calls: active = growth percent below 10; inactive = the rest.

Key:
Assay in all cases: NCI-60 one-dose screen, 48 h (100 = growth as untreated, 0 = no growth, -100 = all killed)
Conditions in all cases: 10 µM unless noted
[1] = system: SR leukemia
[2] = system: RPMI-8226 leukemia
[3] = system: OVCAR-8 ovarian
[4] = system: OVCAR-5 ovarian
[5] = system: OVCAR-4 ovarian
[6] = system: SK-OV-3 ovarian
[7] = system: IGROV1 ovarian
[8] = system: OVCAR-3 ovarian
[9] = system: HS 578T breast
[10] = system: NCI/ADR-RES ovarian

Measured: growth

Clc1ccccc1C(c1ccccc1)(c1ccccc1)n1ccnc1
inactive: [1] 19.2% | [2] 18.7% | [3] 29.1% | [4] 57.8% | [5] 33.2% | [6] 69.3% | [7] 55.5% | [8] 29.3% | [9] 58.2% | [10] 33.1%

CCSc1nc2ccccc2o1
inactive: [1] 94.2% | [2] 104% | [3] 103% | [4] 101% | [5] 101% | [6] 104% | [7] 90.1% | [8] 111% | [9] 102% | [10] 108%

NC1=C(Br)C(=O)c2ncccc2C1=O
inactive: [3] 10.3% | [6] 34.9%
active: [1] -27.8% | [2] 0.625% | [4] -49.4% | [5] -89.5% | [7] -5.9% | [8] -11.9% | [9] -13.1% | [10] 9.48%

NC(=S)Nc1ccc2c(c1)Cc1ccccc1-2
inactive: [1] 84.9% | [2] 62.1% | [3] 84.5% | [4] 101% | [5] 83.4% | [6] 98.1% | [7] 88.3% | [8] 98.3% | [9] 88.2% | [10] 88.2%

Cc1cc(N/N=C/c2ccccn2)nc2ccccc12
inactive: [1] 11.5% | [2] 13.7% | [4] 37.9% | [5] 16.4% | [6] 31.6% | [8] 28.6% | [9] 74.8%
active: [3] 6.78% | [7] 2.45% | [10] 7.9%

CCCCCCCCCCCCCCCC[N+]1(C)CCCC1c1cccnc1 (stereo not given)
inactive: [1] 42.7% | [2] 21% | [3] 38.4% | [4] 48.4% | [5] 47.1% | [6] 60.5% | [7] 42.3% | [8] 38.3% | [9] 80.2% | [10] 87.8%

CC(C)Nc1ccc(Nc2ccc(NC(C)C)cc2)cc1
inactive: [1] 26.2% | [2] 17.8% | [3] 51.6% | [4] 96.3% | [5] 49.5% | [6] 53.2% | [7] 50.7% | [8] 31.6% | [9] 73.4% | [10] 95.5%

CCCCN(CCCC)CCCCCCCCCCO
inactive: [1] 81% | [2] 133% | [3] 107% | [4] 97.3% | [5] 93.4% | [6] 109% | [7] 94% | [8] 104% | [9] 105% | [10] 103%

O=C(NNc1ccccc1)OCc1ccccc1
inactive: [1] 47.1% | [2] 64.2% | [3] 61.4% | [4] 53.1% | [5] 112% | [6] 105% | [7] 58.7% | [8] 91.4% | [9] 91.8% | [10] 55.2%

Cn1c(-c2ccccc2)c(/C=C/C2=[N+](C)c3ccccc3C2(C)C)c2ccccc21
inactive: [4] 33.9% | [5] 12.2% | [7] 33.9% | [9] 11% | [10] 86.8%
active: [1] 9.26% | [2] -1.71% | [3] 2.16% | [6] -9.3% | [8] 6.26%

CCCOS(=O)(=O)c1ccccc1
inactive: [1] 108% | [2] 71.2% | [3] 104% | [4] 93% | [5] 123% | [6] 91.9% | [7] 104% | [8] 107% | [9] 126% | [10] 110%

CCCCCCCCCCCC1N=C(N)N=C(N)N1c1cccc(Br)c1 (stereo not given)
active: [1] -29.2% | [2] -40% | [3] -14.6% | [4] -32.8% | [7] -30.2% | [8] -28.6%
inactive: [5] 55.4% | [6] 32.6% | [9] 18.9% | [10] 105%

Cc1nc(Sc2nc3ccc([N+](=O)[O-])cc3s2)sc1C
active: [1] -13.2% | [2] 2.79% | [8] -2.8%
inactive: [3] 19.5% | [4] 34.8% | [5] 36.4% | [6] 39.4% | [7] 32% | [9] 50% | [10] 16.7%

CCCCCCCCc1cc(Cl)c(O)c(Cl)c1
inactive: [1] 83.1% | [2] 98.3% | [3] 103% | [4] 101% | [5] 115% | [6] 101% | [7] 133% | [8] 101% | [9] 98.7% | [10] 103%

O=C(C[P+](c1ccccc1)(c1ccccc1)c1ccccc1)c1ccccc1
inactive: [1] 90.4% | [2] 92.6% | [3] 95.9% | [4] 89.6% | [5] 83.9% | [6] 104% | [7] 89.5% | [8] 93.8% | [9] 96.9% | [10] 82.8%

Oc1ccc2c(c1)CCc1ccccc1-2
inactive: [1] 104% | [2] 105% | [3] 106% | [4] 92.4% | [5] 90.9% | [6] 105% | [7] 116% | [8] 112% | [9] 96.8% | [10] 114%

c1ccc(C2NCCNC2c2ccccc2)cc1 (stereo not given)
inactive: [1] 98.1% | [2] 108% | [3] 101% | [4] 99.3% | [5] 116% | [6] 113% | [7] 102% | [8] 113% | [9] 104% | [10] 109%

O=[N+]([O-])c1ccc([I+]c2ccccc2)cc1
active: [3] -27.6% | [4] -85.8% | [5] -91% | [8] -15.3% | [9] 1.04%
inactive: [1] 17.7% | [2] 41.6% | [6] 50.2% | [7] 43.4% | [10] 28.9%

COC(=O)Nc1nc2ccc(C3(c4ccc(F)cc4)OCCO3)cc2[nH]1
active: [8] 4.74%
inactive: [1] 25.2% | [2] 10.4% | [3] 21.1% | [4] 47.5% | [5] 68.4% | [6] 22% | [7] 29.8% | [9] 37.7% | [10] 24.2%

Cc1ccccc1NC(=O)Cc1csc2[n+]1C(=O)/C(=C/c1ccc([N+](=O)[O-])cc1)S2
inactive: [1] 79.7% | [2] 91.2% | [3] 97.9% | [4] 98.4% | [5] 83.6% | [6] 90.1% | [7] 103% | [8] 97.8% | [9] 98.6% | [10] 100%

CCCCC(C=O)(C=C=C(C)C)CC (stereo not given)
inactive: [1] 108% | [2] 98% | [3] 98.5% | [4] 98.3% | [5] 96.5% | [6] 98% | [7] 110% | [8] 107% | [9] 112% | [10] 106%

Cc1ccccc1N=C(N)Nc1ccccc1C (tested in a mixture with another compound)
inactive: [1] 49.6% | [2] 46.6% | [3] 73.7% | [4] 91.6% | [5] 82.2% | [6] 98.5% | [7] 62.6% | [8] 78.8% | [9] 111% | [10] 79.3%

c1ccc(-c2cccc(-c3ccccn3)n2)nc1
active: [1] 7.98% | [6] 7.86% | [10] 1.8%
inactive: [2] 20.8% | [3] 12% | [4] 59% | [5] 33.3% | [7] 19.3% | [8] 28.2% | [9] 67%

CC/C(=C(/CC)c1ccc(O)cc1)c1ccc(O)cc1
inactive: [1] 21.1% | [2] 61.7% | [3] 80.1% | [4] 89.4% | [5] 76.8% | [6] 38.4% | [7] 82.4% | [8] 62.1% | [9] 63% | [10] 40.8%

CCCC[n+]1c(/C=C\c2c(OC)cc(OC)cc2OC)ccc2ccccc21
active: [1] -34.6% | [2] -25.6% | [3] -27.7% | [5] 9.07% | [6] -14.3% | [7] 9.69% | [8] -16.7%
inactive: [4] 24.3% | [9] 16.4% | [10] 76.8%

O=C(c1ccccc1)N(CCCl)C(=O)N(CCCl)C(=O)c1ccccc1
inactive: [1] 94.4% | [2] 101% | [3] 98.5% | [4] 91% | [5] 105% | [6] 104% | [7] 103% | [8] 107% | [9] 110% | [10] 91.8%

O=C1C(=O)c2cccnc2-c2ncccc21
active: [1] -45.5% | [2] -29.7% | [3] -33% | [4] -57.6% | [5] -100% | [6] -32.8% | [7] -53.8% | [8] -100% | [9] -47.5% | [10] -96.3%

Oc1ccc2ccccc2c1N=Nc1nccs1
inactive: [3] 14.9% | [4] 45.3% | [5] 16.2% | [6] 51.6% | [7] 184% | [9] 213%
active: [1] -10% | [2] 2.25% | [8] 1.47% | [10] -22.6%

C=C(C(N)=O)C(N)C(=O)O (stereo not given)
inactive: [1] 83.4% | [2] 104% | [3] 108% | [4] 113% | [5] 115% | [6] 112% | [7] 99.8% | [8] 105% | [9] 114% | [10] 112%

O=C(c1ccccc1)C(Br)[N+](=O)[O-] (stereo not given)
active: [1] 5.17%
inactive: [2] 75.9% | [3] 83.9% | [4] 96.4% | [5] 104% | [6] 79.9% | [7] 103% | [8] 101% | [9] 91.3% | [10] 101%
